In PubChem BioAssay (NCI) one finds growth data, which are given here for 35 compounds.

The panel holds about 83,000 compounds, 20% with a hit somewhere; the sample as a whole holds those more often.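 A percent growth of 40 corresponds to 60% growth inhibition; 0 means no net growth; -100 means all cells died. Active threshold: below 10.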 Active and inactive are the calls of the source.

The test system of the assay is MOLT-4 leukemia. Briefly: NCI-60 one-dose screen, 48 h (100 = growth as untreated, 0 = no growth, -100 = all killed). The settings on record: 10 µM unless noted.
For `CCC(/C=C\C(C)=O)CC`, the growth was 112% (inactive).
For `CCOC(=O)CO` the value was 86.4% (inactive); for `Cc1cc(=O)n(Nc2ccccc2)c(O)c1C#N`, 103% (inactive); for `CN(C)c1ccc(O)c2c1CC1CC3C(N(C)C)C(=O)C(C(N)=O)=C(O)C3(O)C(=O)C1=C2O` (stereo not given), 79.1% (inactive).
For `COc1ccc2c(Cl)cc(NC(=O)Nc3c(C)cccc3C)nc2c1`, the growth was 81.6% (inactive).
For `CC(=O)c1cccs1` the value was 95.4% (inactive); for `O=Cc1ccc(F)cc1`, 110% (inactive).
On to `O=C(O)c1ccc([N+](=O)[O-])cc1S(=O)(=O)O`, for which the growth was 105% (inactive).
For the compound `C=CCC(OC(C)=O)c1ccc(C(C)C)cc1` (stereo not given), the growth was 105% (inactive).
Next, `CCOc1ccc(C(=O)NCC(C)C)cc1`: 100% (inactive); `Cc1ccc(NC(=O)c2ccccc2Cl)cc1`: 87.8% (inactive).
With `CCCCNC(=O)c1ccc(OCC)cc1`, the growth was 105% (inactive).
For `CC(=O)c1cccc(N(C)S(=O)(=O)c2ccc(C)cc2)c1` the value was 94.9% (inactive).
Next, `CC(=O)c1cc(O)ccc1O`: 92.8% (inactive); `Cc1nc(O)cc(=O)[nH]1`: 103% (inactive); `CCOc1ccccc1NC(=O)CCl`: 70.2% (inactive).
As for `Cc1ccc(S(=O)(=O)CCCl)cc1`, the growth was 95.5% (inactive).
With `CC(CCC#N)(CCC#N)C(=O)c1ccccc1`, the growth is 97.8% (inactive).
Turning to `Cc1cc(CO)c(O)c(CO)c1`, the growth was 21.4% (inactive).
Turning to `O=Cc1ccc(Cl)c(Cl)c1`, the growth is 106% (inactive).
For `CCN(C(C)=O)c1ccc([N+](=O)[O-])cc1` the value was 95.6% (inactive); for `Nc1cccc2cccc(O)c12`, 83% (inactive); for `NC(=O)OCCO`, 97.7% (inactive).
Next, `CCOC(=O)C(CCC#N)(CCC#N)C(=O)OCC`: 97.3% (inactive); `N#CCCN1C(=O)CCC1C(=O)O` (stereo not given): -26.9% (active); `COC(=O)c1cccc([N+](=O)[O-])c1`: 105% (inactive).
On to `O=C(CC(CC(=O)c1ccccc1)c1ccccn1)c1ccccc1`, for which the growth is 102% (inactive).
Turning to `CC(=O)c1cccc(NS(=O)(=O)c2ccc(C)cc2)c1`, the growth was 73.9% (inactive).
As to `C=COC(=O)C(C)(C)C`, the growth was 92.5% (inactive).
For `CSc1nc2[nH]ncc2c(=O)[nH]1` the value was 110% (inactive); for `CC(=O)c1ccc(C)cc1`, 107% (inactive); for `O=c1[nH]c(=O)c2cc(Cl)cc(Cl)c2[nH]1`, 95.7% (inactive).
For `O=[N+]([O-])c1c(Cl)ncnc1Cl` the value was 112% (inactive); for `O=C1NCC2CCCC1C2` (stereo not given), 103% (inactive).
In the case of `OC(CBr)CCBr` (stereo not given), the growth was 104% (inactive).
